Measured values from PubChem BioAssay (NCI).
About 83,000 compounds went through this panel and 20% of them were active in at least one assay; those are over-represented in the sample as a whole.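 The endpoint reported here, percent growth, reads 100 for growth as untreated, 0 for no net growth and -100 for all cells dead.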 Activity calls are given as the source filed them. Rule for the calls: active = growth percent below 10; inactive = the rest.

Columns and labels:
Assay in all cases: NCI-60 one-dose screen, 48 h (100 = growth as untreated, 0 = no growth, -100 = all killed)
Conditions in all cases: 10 µM unless noted
NCI-H23 lung = test system: NCI-H23 lung
NCI-H226 lung = test system: NCI-H226 lung
NCI-H322M lung = test system: NCI-H322M lung
HOP-62 NSCLC = test system: HOP-62 NSCLC
NCI-H460 lung = test system: NCI-H460 lung
HOP-92 NSCLC = test system: HOP-92 NSCLC
NCI-H522 lung = test system: NCI-H522 lung
A549/ATCC NSCLC = test system: A549/ATCC NSCLC
786-0 renal = test system: 786-0 renal
COLO 205 colon = test system: COLO 205 colon
DU-145 prostate = test system: DU-145 prostate
K-562 leukemia = test system: K-562 leukemia
MALME-3M melanoma = test system: MALME-3M melanoma
MDA-MB-231 breast = test system: MDA-MB-231 breast
RXF 393 renal = test system: RXF 393 renal
SF-268 CNS = test system: SF-268 CNS
SF-295 CNS = test system: SF-295 CNS
SF-539 CNS = test system: SF-539 CNS
UACC-257 melanoma = test system: UACC-257 melanoma
M14 melanoma = test system: M14 melanoma

Measured: growth

COc1ccc(-c2cc(C)nc3[nH]c(=O)sc23)cc1
active: 786-0 renal 0.453%
inactive: NCI-H23 lung 74.3% | NCI-H226 lung 36.3% | NCI-H322M lung 68.4% | HOP-62 NSCLC 44.9% | NCI-H460 lung 52.4% | HOP-92 NSCLC 16.3% | NCI-H522 lung 61.8% | A549/ATCC NSCLC 52.8% | COLO 205 colon 119% | DU-145 prostate 67.3% | K-562 leukemia 62.5% | MALME-3M melanoma 95.2% | MDA-MB-231 breast 34.6% | RXF 393 renal 57% | SF-268 CNS 69.4% | SF-295 CNS 45.7% | SF-539 CNS 49.5% | UACC-257 melanoma 95.3% | M14 melanoma 98.5%

COc1cc(NC(=O)C(C)C)ccc1C(=O)NC(=S)Nc1ccc(S(N)(=O)=O)cc1
inactive: NCI-H23 lung 102% | NCI-H226 lung 115% | NCI-H322M lung 99.7% | HOP-62 NSCLC 91.6% | NCI-H460 lung 107% | HOP-92 NSCLC 78% | NCI-H522 lung 76.3% | A549/ATCC NSCLC 106% | 786-0 renal 79.6% | COLO 205 colon 118% | DU-145 prostate 106% | K-562 leukemia 108% | MALME-3M melanoma 94.4% | MDA-MB-231 breast 93.1% | RXF 393 renal 88.7% | SF-268 CNS 80.8% | SF-295 CNS 84.2% | SF-539 CNS 88.9% | UACC-257 melanoma 101% | M14 melanoma 106%

COc1ccc(NC(=O)NN2C(=O)c3ccccc3N(C)C2c2ccc(OC)cc2)cc1 (stereo not given)
inactive: NCI-H23 lung 100% | NCI-H226 lung 106% | NCI-H322M lung 95.8% | HOP-62 NSCLC 97.8% | NCI-H460 lung 109% | HOP-92 NSCLC 102% | NCI-H522 lung 93% | A549/ATCC NSCLC 108% | 786-0 renal 65.8% | COLO 205 colon 103% | DU-145 prostate 107% | K-562 leukemia 95.6% | MALME-3M melanoma 95% | MDA-MB-231 breast 98.9% | RXF 393 renal 112% | SF-268 CNS 107% | SF-295 CNS 101% | SF-539 CNS 100% | UACC-257 melanoma 103% | M14 melanoma 70.3%

C=CCSc1nnc(-c2ccc(-c3nc4ccc(Cl)cc4[nH]3)cc2)o1
inactive: NCI-H23 lung 76.2% | NCI-H226 lung 103% | NCI-H322M lung 86.7% | HOP-62 NSCLC 39.9% | NCI-H460 lung 38.1% | HOP-92 NSCLC 81.8% | NCI-H522 lung 29.8% | A549/ATCC NSCLC 60.3% | 786-0 renal 76.4% | COLO 205 colon 55.7% | DU-145 prostate 85% | K-562 leukemia 19.5% | MALME-3M melanoma 39.3% | MDA-MB-231 breast 41.2% | RXF 393 renal 53.1% | SF-268 CNS 75.7% | SF-295 CNS 58.2% | SF-539 CNS 56.3% | UACC-257 melanoma 68.2% | M14 melanoma 28.7%

CCN(C(=O)CN1C(=O)/C(=C/c2ccco2)SC1=S)C1CCS(=O)(=O)C1 (stereo not given)
inactive: NCI-H23 lung 99.9% | NCI-H226 lung 99.1% | NCI-H322M lung 99.8% | HOP-62 NSCLC 123% | NCI-H460 lung 101% | HOP-92 NSCLC 103% | NCI-H522 lung 47.5% | A549/ATCC NSCLC 102% | 786-0 renal 101% | COLO 205 colon 120% | DU-145 prostate 101% | K-562 leukemia 89.9% | MALME-3M melanoma 104% | MDA-MB-231 breast 108% | RXF 393 renal 109% | SF-268 CNS 95.4% | SF-295 CNS 105% | SF-539 CNS 98% | UACC-257 melanoma 98.2% | M14 melanoma 97.3%

COc1ccc2[nH]c(O)c(N=Nc3nc(-c4ccccc4)cs3)c2c1
active: HOP-92 NSCLC -8.09% | NCI-H522 lung 8.94% | A549/ATCC NSCLC 2.49% | 786-0 renal -44.8% | RXF 393 renal 4.35% | SF-295 CNS -8.96% | SF-539 CNS -11.9%
inactive: NCI-H23 lung 23.9% | NCI-H226 lung 11.2% | NCI-H322M lung 26.5% | HOP-62 NSCLC 21.3% | NCI-H460 lung 12.3% | COLO 205 colon 30% | DU-145 prostate 34.6% | K-562 leukemia 28.9% | MALME-3M melanoma 22.5% | MDA-MB-231 breast 60.1% | SF-268 CNS 17.1% | UACC-257 melanoma 59.3% | M14 melanoma 55.6%

CC(C)(C)OC(=O)N1CCC2(CC1)Oc1ccccc1[C@H]1CC(c3ccc(Br)cc3)=NN12
inactive: NCI-H23 lung 80.9% | NCI-H226 lung 79% | NCI-H322M lung 86.6% | HOP-62 NSCLC 77% | NCI-H460 lung 66.6% | HOP-92 NSCLC 67.5% | NCI-H522 lung 74.4% | A549/ATCC NSCLC 67.4% | 786-0 renal 76.8% | COLO 205 colon 101% | DU-145 prostate 93.1% | K-562 leukemia 36.1% | MALME-3M melanoma 90% | MDA-MB-231 breast 63% | RXF 393 renal 86.2% | SF-268 CNS 55.9% | SF-295 CNS 52.5% | SF-539 CNS 88.8% | UACC-257 melanoma 99.3% | M14 melanoma 87.3%

COc1cc(C2CC(c3ccc(S(=O)(=O)NCCNc4nc(N(C)C)nc(N5CCOCC5)n4)cc3)=Nc3c(N)nc(N)nc3N2)cc(OC)c1OC (stereo not given)
inactive: NCI-H23 lung 97.4% | NCI-H226 lung 85.1% | NCI-H322M lung 79.8% | HOP-62 NSCLC 90.8% | NCI-H460 lung 104% | HOP-92 NSCLC 92.7% | NCI-H522 lung 90.1% | A549/ATCC NSCLC 98.3% | 786-0 renal 94.3% | COLO 205 colon 116% | DU-145 prostate 109% | K-562 leukemia 92.5% | MALME-3M melanoma 92.6% | MDA-MB-231 breast 80.8% | RXF 393 renal 85.7% | SF-268 CNS 89.6% | SF-295 CNS 94.4% | SF-539 CNS 96.8% | UACC-257 melanoma 99.8% | M14 melanoma 101%
